# Screening results (PubChem BioAssay)
# BJeLR viability – lowers viability of BJeLR cells; BJeLR fibroblasts viability, CellTiterGlo ATP luminescence, 48 h; HRASV12, hTERT and SV40 LT/ST transformed; viability loss activity score, % (no concentration beside the values); 30,000 compounds, 0.64% hits; AID 2275; in the data active = viability loss activity score above about 50%;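 note: higher score means fewer live cells and less ATP luminescence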
# MITF inh – blocks MITF activity | 37,000 compounds, 0.28% hits | inhibition, % (concentration not given with the values) | TRPM1 promoter luciferase, luminescence, 24 h; in the data active = inhibition above about 85%;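 note: human melanocyte line stably carrying TRPM1 promoter luciferase reporter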
# Shh pathway inh – Sonic Hedgehog pathway inhibition | Shh-LIGHT2 Gli-luciferase reporter, 30 h | inhibition, % (test concentration not listed) | AID 2313 | 22,000 compounds, 2.1% hits;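 active = mean inhibition across valid replicates above about 65%, limit read from the data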;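 note: pathway switched on by Shh-conditioned medium diluted 1 in 25 in low serum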
# Hits are given with their value; 0 = inactive; - = no result given. This is one part of a sample in which hits are shown more often than they occur.
SMILES,BJeLR viability,MITF inh,Shh pathway inh
Cc1noc(C)c1S(=O)(=O)Nc1ccc2c(c1)C(=O)N([C@H](C)CO)C[C@H](C)[C@@H](CN(C)C(=O)Nc1ccc(C(F)(F)F)cc1)OCCCC[C@@H](C)O2,-,0,0
CC(=O)c1cccc(NC(=O)CSc2nc(-c3ccc(F)cc3)cs2)c1,-,0,-
Cc1cc(C(=O)Nc2cccc3c2O[C@H](CN(C)Cc2ccc(Oc4ccccc4)cc2)[C@@H](C)CN([C@@H](C)CO)C3=O)n(C)n1,0,0,76.6
Cc1ccc(CN(C(=O)COc2c(F)c(F)c(F)c(F)c2F)C2CCS(=O)(=O)C2)o1 (stereo unspecified),0,-,-
CCCN1C/C(=C/c2ccc(OC)cc2)C(=O)/C(=C/c2ccc(OC)cc2)C1,70,-,-
C[C@@H]1CN([C@H](C)CO)C(=O)Cc2cc(NC(=O)Nc3ccc(C(F)(F)F)cc3)ccc2O[C@@H]1CN(C)S(=O)(=O)c1ccc(Cl)cc1,-,0,0
C=C1C(=O)O[C@H]2[C@H]1[C@@H](OC(=O)C(C)(O)CCl)C(OC(C)=O)/C(C(=O)OC)=C\CC[C@@]1(C)O[C@H]21 (stereo partly specified),50.2,0,0
O=C(CSc1ccccn1)Nc1cc(C(=O)O)cc(C(=O)O)c1,0,-,-
C[C@@H]1CN([C@H](C)CO)C(=O)c2cc(NC(=O)Nc3ccc(C(F)(F)F)cc3)ccc2O[C@@H]1CN(C)Cc1ccc(C(F)(F)F)cc1,0,0,-
C=C1C(=O)O[C@H]2[C@H]1[C@@H](OC(=O)/C(C)=C/C)C(OC(C)=O)/C(C(=O)OC)=C\CC[C@@]1(C)O[C@H]21 (stereo partly specified),60.6,0,0
C/C=C/C=C/C(=O)c1cc(C)c(O)c(C)c1O,0,0,0
COc1ccc(/C=C/C(=O)CC(=O)/C=C/c2cccc(O)c2OC)cc1O,0,0,69.5
Cc1ccc(S(=O)(=O)Nc2ccc3c(c2)C(=O)N([C@H](C)CO)C[C@H](C)[C@@H](CN(C)C(=O)Nc2ccc(C(F)(F)F)cc2)OCCCC[C@@H](C)O3)cc1,-,0,0
CC1=NN(C(=O)c2ccccc2)C(O)(C(F)(F)F)C1 (stereo unspecified),0,-,-
C=C(C)C(=O)O[C@H]1CC(=C)C2C[C@H](O)[C@](O)(CO)C2[C@H]2OC(=O)C(=C)[C@H]12 (stereo partly specified),0,0,0
COc1ccc(NC(=O)Nc2cccc3c2O[C@H](CN(C)S(=O)(=O)c2ccc(Cl)cc2)[C@H](C)CN([C@@H](C)CO)C3=O)cc1,0,0,0
C[C@H]1CN([C@@H](C)CO)C(=O)c2cccc(NC(=O)Nc3ccc(C(F)(F)F)cc3)c2O[C@H]1CN(C)S(=O)(=O)c1ccc(Cl)cc1,0,0,104.9
C[C@@H]1O[C@@H](O[C@@H]2CC[C@@]3(C)C(CC[C@]4(C)C3CC=C3[C@@H]5CC(C)(C)CC[C@]5(C(=O)O[C@@H]5O[C@H](CO)[C@@H](O)[C@H](O)[C@H]5O)CC[C@]34C)[C@]2(C)CO)[C@H](O)[C@H](O[C@@H]2OC[C@@H](O)[C@H](O)[C@H]2O)[C@H]1O (stereo partly specified),0,0,0
COc1ccc(N(C(C)C(=O)Nc2ccc(C(F)(F)F)cc2)S(C)(=O)=O)cc1 (stereo unspecified),-,0,-
CNCCNS(=O)(=O)c1cccc2cnccc12,0,0,0
CC(C)n1c(-c2ccccc2)nc2ccccc21,0,0,0
C/C=C(/C)C(=O)O[C@H]1CC(C)(C)C[C@H]2C3=CCC4[C@@]5(C)CC[C@H](O[C@@H]6O[C@H](C(=O)O)[C@@H](O[C@@H]7O[C@H](CO)[C@H](O)[C@H](O)[C@H]7O[C@@H]7O[C@H](CO)[C@@H](O)[C@H](O)[C@H]7O)[C@H](O)[C@H]6O[C@@H]6O[C@@H](C)[C@H](O)[C@@H](O)[C@H]6O)C(C)(C)C5CC[C@@]4(C)[C@]3(C)C[C@@H](O)[C@@]12CO (stereo partly specified),127,92,99
COc1cc(Cl)c(C)cc1NC(=O)CC1Sc2ccccc2NC1=O (stereo unspecified),-,0,-
CC1(C)CC[C@]2(C(=O)O)CC[C@]3(C)C(=CCC4[C@@]5(C)CC[C@H](O[C@@H]6O[C@H](C(=O)O)[C@@H](O[C@@H]7O[C@H](CO)[C@@H](O)[C@H](O)[C@H]7O)[C@H](O)[C@H]6O[C@@H]6O[C@H](CO)[C@@H](O)[C@H](O)[C@H]6O)C(C)(C)C5CC[C@]43C)C2C1 (stereo partly specified),0,0,0
CN1C(=O)S/C(=C\c2cc(Cl)c(OCC(=O)O)c(Cl)c2)C1=O,0,-,-
SMILES,BJeLR viability,MITF inh,Shh pathway inh
COc1cc(O)cc2c1C(=O)OC(C)C2 (stereo unspecified),0,0,0
C[C@H](CO)N1C[C@H](C)[C@H](CN(C)S(=O)(=O)c2ccc(Cl)cc2)Oc2ccc(NC(=O)Nc3ccc(C(F)(F)F)cc3)cc2CC1=O,-,0,72.4
CS(=O)(=O)N(CC(=O)Nc1ccc(Cl)c(Cl)c1)c1cc(Cl)cc(Cl)c1,-,0,-
Cc1noc(C)c1S(=O)(=O)Nc1ccc2c(c1)C(=O)N([C@H](C)CO)C[C@H](C)[C@H](CN(C)C(=O)Nc1ccc(C(F)(F)F)cc1)OCCCC[C@@H](C)O2,-,0,99.9
C=CCNC1=C2C[C@@H](C)C[C@H](OC)[C@H](O)[C@@H](C)/C=C(\C)[C@H](OC(N)=O)[C@@H](OC)C=C/C=C(/C)C(=O)NC(=CC1=O)C2=O,69.2,0,107.5
Cc1cc(C(=O)Nc2cccc3c2O[C@@H](CN(C)Cc2ccc(Oc4ccccc4)cc2)[C@H](C)CN([C@H](C)CO)C3=O)n(C)n1,0,0,69.2
Cc1ccc(S(=O)(=O)N(C)C[C@@H]2Oc3c(NC(=O)Nc4ccc(C(F)(F)F)cc4)cccc3C(=O)N([C@@H](C)CO)C[C@@H]2C)cc1,0,0,93.4
CC1OC(OC2C(C(=O)O)OC(O[C@H]3CC[C@@]4(C)C(CC[C@]5(C)C4CC=C4C6CC(C)(C)CC[C@]6(C(=O)OC6OC(CO)C(O)C(O)C6O)CC[C@]45C)C3(C)C)C(O)C2O)C(OC2OCC(O)C(O)C2O)C(O)C1O (stereo partly specified),0,0,0
CC(=O)Oc1ccc(-c2coc3cc(OC(C)=O)cc(OC(C)=O)c3c2=O)cc1,0,0,0
C=C1CCC(O)/C(C)=C\CC(C(C)C)C(OC2OC(COC(C)=O)C(O)C(O)C2O)C1 (stereo unspecified),0,0,0
